According to PubChem BioAssay (NCI):
The panel holds about 83,000 compounds, 20% with a hit somewhere; the sample as a whole holds those more often.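 Interpretation: 100, growth as untreated; towards 0, rising growth inhibition; 0, no net growth; 0 to -100, cell death. Compounds scoring below 10 were considered active.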 The source made the active and inactive calls.

tested on: MDA-MB-435 melanoma; assay: NCI-60 one-dose screen, 48 h (100 = growth as untreated, 0 = no growth, -100 = all killed); details: 10 µM

| Structure (SMILES) | growth |
| --- | --- |
| COc1ccccc1/C=N\N/C(N)=N\N=C\c1ccccc1OC | -39.2% (active) |
| Cc1cc(CCNC=O)c(C)c2c1sc1ccccc12 | 94.5% (inactive) |
| COc1ccc(-c2nc(-c3nc4ccc(C)cc4[nH]3)cc3c2[nH]c2ccccc23)cc1 | 46% (inactive) |
| Cc1ccc(/C=C2/C(=O)N(C)c3ccc(S(=O)(=O)Nc4ccc(C(C)(C)C)cc4)cc32)s1 | 83.1% (inactive) |
| c1ccc(/C(=N\Nc2ccc3ccccc3n2)c2ccccn2)cc1 | 23.4% (inactive) |
| NC(N)=N/N=C(\N=Nc1ccccc1)c1ccc(Cl)cc1 | 5.69% (active) |
| COc1cc(NC(=O)Nc2cnc(Nc3ccc(N4CCOCC4)cc3)nc2Oc2cccc(OC)c2)cc(OC)c1 | 51.6% (inactive) |
| COc1cc(-c2nn(-c3cccc(NC(=O)CCN4CCN(c5ccccc5)CC4)c3)cc2-c2ccncc2)ccc1Cl | 16.8% (inactive) |
| OCC1OC(n2ccc3c(NO)ncnc32)C(O)C1O (stereo not drawn) | -54.5% (active) |
| CCOC(=O)C1C(C(=O)OCC)C2C(=O)C3C(C(=O)OCC)C(C(=O)OCC)C3C(=O)C12 (stereo not drawn) | 105% (inactive) |
| CCCCN(CCCC)C(=O)[C@H](CC)[C@@H]1CC[C@@H](C)[C@@H]([C@H](C)[C@@H](O)[C@@H](C)C(=O)[C@H](CC)C2O[C@]3(C=CC(=O)[C@]4(CC[C@@](C)([C@H]5CC[C@](O)(CC)[C@H](C)O5)O4)O3)[C@H](C)C[C@@H]2C)O1 (stereo partly drawn) | 44.6% (inactive) |
| COc1ccc(Cl)cc1Nc1nc(C(F)(F)F)ccc1C(=O)N/N=C/c1ccc(Cl)cc1 | 59.2% (inactive) |
| CCCc1nc(C(C)(C)O)c(C(=O)O)n1Cc1ccc(-c2ccccc2-c2nn[nH]n2)cc1 | 106% (inactive) |
| O=C(COc1cccc(/C=C2\CSc3ccccc3C2=O)c1)c1ccc(Cl)cc1 | -14.8% (active) |
| O=C(COc1cccc(/C=C2\CSc3ccc(Cl)cc3C2=O)c1)c1ccc(Cl)cc1 | 87.7% (inactive) |
| O=C(CCl)Nc1ccc(Cc2ccc(NC(=O)CCl)cc2)cc1 | 0.989% (active) |
| O=C1CSC(=S)N1/N=C/c1ccc(Cl)s1 | 106% (inactive) |
| CCc1ccc(C2=NN(c3ccc(S(C)(=O)=O)cc3)C(=O)CC2)cc1 | -24.3% (active) |
